Results reported in PubChem BioAssay (NCI).
Compounds without any hit were thinned out: in the full panel of roughly 83,000, 20% have a hit.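 In brief: 96-well plates, 48 h treatment, single concentration, percent growth endpoint.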 Unmarked numbers belong to inactive results. Activity calls are given as the source filed them. The calls were made as follows: active = growth percent below 10; inactive = the rest.

What was measured:
Assay in all cases: NCI-60 one-dose screen, 48 h (100 = growth as untreated, 0 = no growth, -100 = all killed)
Conditions in all cases: 10 µM unless noted
SK-MEL-2 melanoma = system: SK-MEL-2 melanoma
EKVX NSCLC = system: EKVX NSCLC
SN12C renal = system: SN12C renal
UO-31 renal = system: UO-31 renal
TK-10 renal = system: TK-10 renal
ACHN renal = system: ACHN renal
CAKI-1 renal = system: CAKI-1 renal
A498 renal = system: A498 renal
MOLT-4 leukemia = system: MOLT-4 leukemia
CCRF-CEM leukemia = system: CCRF-CEM leukemia

Row | SMILES | growth (SK-MEL-2 melanoma) | growth (EKVX NSCLC) | growth (SN12C renal) | growth (UO-31 renal) | growth (TK-10 renal) | growth (ACHN renal) | growth (CAKI-1 renal) | growth (A498 renal) | growth (MOLT-4 leukemia) | growth (CCRF-CEM leukemia)
1 | COc1cc2c3c(cc4c5c(ccc4c3c1OC)OCO5)N(CCN(C)C)C2=O | -44.5% (active) | -22% (active) | -5.44% (active) | -53.9% (active) | -4.01% (active) | -51.4% (active) | -26.6% (active) | -77.6% (active) | 3.85% (active) | 
2 | CCC1=Cc2c(OC)cccc2OC12C=Cc1c(OC)cccc1O2 (centres undefined) | 65.8% | 52.4% | 42% | 39.8% | 101% | 35.9% | 28.4% | 6.92% (active) | 15.8% | 16.2%
3 | COc1ccc(C2CC(c3cccc(OCCCCOc4cccc(C5=NN(C(C)=O)C(c6ccc(OC)cc6)C5)c4)c3)=NN2C(C)=O)cc1 (centres undefined) | 59.7% | 46.3% | 79.9% | 54.7% | 78.9% | 67.2% | 54.1% | 75.8% | 57.4% | 
4 | C/C(CC1(O)C(=O)Nc2ccccc21)=N\O (centres undefined) | 102% | 87.9% | 98% | 84.9% | 104% | 92.5% | 83.5% | 70.6% | 95.4% | 
5 | NS(=O)(=O)c1ccc(Nc2nc(Nc3ccccc3)nc(N3N=C(c4ccc(Cl)cc4)CC3c3ccc(Cl)cc3)n2)cc1 (centres undefined) | 65.6% | 56.9% | 40.2% | 48.9% | 89.3% | 32.6% | 42.7% | 55.8% | 17.3% | 14.2%
6 | CC1(C)CC[C@]23CC[C@]4(C)[C@H](CC[C@@H]5[C@@]6(C)CC[C@H](NCO)C(C)(C)[C@@H]6CC[C@]54C)[C@H]2[C@H]1OC3 | 97.2% | 93.9% | 43.3% | 73.9% | 122% | 26.4% | 29.3% | 106% | 15% | 36.5%
7 | C=C(C)[C@@H]1CC[C@]2(C(=O)N3CCN(C)CC3)CC[C@]3(C)[C@H](CC[C@@H]4[C@@]5(C)CC[C@H](OP(=O)(OCC)OCC)C(C)(C)[C@@H]5CC[C@]43C)[C@@H]12 | 106% | 72.8% | 84.7% | 60.8% | 108% | 83.6% | 61.2% | 96.4% | 36.3% | 
8 | N#Cc1c(-c2ccc(Br)cc2)cc(-c2c[nH]c3ccccc23)nc1N | 39.6% | 51.6% | 66.3% | 43.6% | 96.8% | 57.4% | 30.9% | 63.7% | 41.4% | 
9 | CCCCCCOC(=O)c1cc(-c2ccc(F)cc2)nc2ccccc12 | 101% | 96.8% | 95% | 86.6% | 118% | 100% | 90.3% | 76.4% | 97.2% | 
10 | Oc1[nH]c2ccc(Cl)cc2c1N=Nc1nc(N=Nc2c(O)[nH]c3ccc(Cl)cc23)nc(N2CCCCC2)n1 | 86.7% | 50.8% | 42.5% | 86.7% | 121% | 88.6% | 88.1% | 94.2% | 22.1% | 
11 | COc1ccc2sc(NC(=O)CCCCCCNC(=O)C(O)(O)C(F)(F)F)nc2c1 | -17.5% (active) | 23.3% | 10.5% | -13.7% (active) | -12.4% (active) | -26.8% (active) | -16.3% (active) | -35.2% (active) | 13% | 
12 | O=S(=O)(NCCCNc1nccc(-c2[nH]c(-c3ccccc3)nc2-c2ccc(F)c(O)c2)n1)c1cccc2ccccc12 | 17.1% | 82% | 63.2% | 75.2% | 72.5% | 59.6% | 77.2% |  | 31.4% | 17%
13 | Brc1ccc(-c2cc(-c3ccc4c(c3)OCCO4)n[nH]2)s1 | 55.3% | 48.4% | 54.3% | 44.5% | 105% | 47.9% | 31.7% | 40.3% | 19.3% | 
14 | O=C(NNc1nc2cc(F)cc(F)c2n2cccc12)c1cccnn1 | 20.8% | 9.18% (active) | 18.5% | 15.4% | 42.4% | 10.3% | 12.4% |  | 7.32% (active) | 6.41% (active)
15 | COc1ccc(/C=N\NC(=O)c2cnn(CC(O)c3ccccc3)c2N)cc1OCc1ccc(Cl)cc1 (centres undefined) | 92.9% | 79.1% | 84.4% | 87.4% | 101% | 58.6% | 71% |  | 62.4% | 72.6%
16 | Nc1ccc(Nc2ncnc3sc4c(c23)CCN(Cc2ccccc2)C4)cc1 | 109% | 102% | 96.8% | 83.8% | 134% | 91.7% | 90.8% |  | 87.8% | 95.1%
17 | CN1CCN(c2ccc(Nc3nc(NCCNS(=O)(=O)c4ccc(Cl)cc4)c4sccc4n3)cc2)CC1 | 110% | 91.6% | 97.7% | 80% | 128% | 98.2% | 72.8% |  | 73.6% | 75.7%
18 | C#Cc1nc(/C=C/C(=O)NO)cs1 | 81.5% | 85.2% | 91.6% | -94% (active) | 43% | -81.9% (active) | -94.9% (active) |  | -45.3% (active) | -45.7% (active)
19 | CCOP(=O)(OCC)OC[C@]12CC[C@@H](C)[C@H](C)C1C1=CC[C@@H]3[C@@]4(C)CCCNC(C)(C)[C@@H]4CC[C@@]3(C)[C@]1(C)CC2 (some centres undefined) | 109% | 36.8% | 40.1% | 21.1% | 61.2% | 34.4% | 13% |  |  | -33.3% (active)
20 | CN1CCN(Cc2ccc(NC(=O)c3cncc(C#Cc4cnc5ccc(OCC(F)F)nn45)c3)cc2C(F)(F)F)CC1 | -86.5% (active) | -69.1% (active) | -75.2% (active) | -95.8% (active) | -84.4% (active) | -98.3% (active) | -95.9% (active) |  | -21.7% (active) | 2.09% (active)
21 | O=C1Nc2ccccc2/C1=N\c1nnc(-c2ccccc2)o1 | 96.4% | 67.9% | 104% | 75.5% | 224% | 88.2% | 88.2% |  | 96.7% | 96.2%
22 | Nn1c(=O)n(-c2cccc(C(F)(F)F)c2)c(=O)c2cc(-c3ccc(F)cc3F)ccc21 | -21.5% (active) | 3.55% (active) | 1.86% (active) | 5.45% (active) | 7.05% (active) | 0.86% (active) | -12.5% (active) |  | 4.48% (active) | 13.3%
23 | CN1CCN(c2ccc(Nc3nc(NCCCNS(=O)(=O)c4ccccc4)c4sccc4n3)cc2)CC1 | 106% | 97.6% | 72.7% | 69.2% | 145% | 20.2% | 30.8% |  | 26% | 37.9%
24 | Cc1ccc(-c2cc3nc(C(Cl)Cl)nc(-c4ccc(S(=O)(=O)N(C)C)cc4)n3n2)cc1 | 113% | 103% | 50.7% | 92.1% | 107% | 83.2% | 82.2% |  | 75.6% | 69.3%
25 | CS(=O)(=O)c1ccc(/C(=N/N=C(N)N)c2ccc(Cl)cc2)cc1 | 93.7% | 91% | 95.7% | 84.4% | 76.1% | 99.1% | 59.5% |  | 99.1% | 94.3%
26 | CC1=C(C)C(=O)C(Nc2ccc3c(c2)OCCO3)=C(Br)C1=O | 114% | 73.7% | 99.7% | 95.8% | 135% | 101% | 102% |  | -7.79% (active) | 13.2%
27 | Cc1ccc2c(n1)C(=O)C(Cl)=C(Nc1ccc(C(C)C)cc1)C2=O | 71.2% | -0.749% (active) | 46.4% | -65.3% (active) | 145% | -77.2% (active) | 77.3% |  | 4.3% (active) | 3.85% (active)
28 | CCOC(=O)c1cccc(NC2=C(Cl)C(=O)C(C)=C(C)C2=O)c1 | 104% | 74.4% | 94.8% | 96.7% | 129% | 106% | 89.4% |  | 5.67% (active) | 13.9%
